Measured values from PubChem BioAssay (NCI).
The panel holds about 83,000 compounds, 20% with a hit somewhere; the sample as a whole holds those more often.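 Interpretation: 100, growth as untreated; towards 0, rising growth inhibition; 0, no net growth; 0 to -100, cell death. Compounds scoring below 10 were considered active.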 Values without a mark were called inactive. Activity calls are given as the source filed them.

What was measured:
Assay in all cases: NCI-60 one-dose screen, 48 h (100 = growth as untreated, 0 = no growth, -100 = all killed)
[1] = system: DU-145 prostate; settings: 10 µM unless noted
[2] = system: K-562 leukemia; settings: 10 µM unless noted
[3] = system: MALME-3M melanoma; settings: 10 µM unless noted
[4] = system: MDA-MB-231 breast; settings: 10 µM unless noted
[5] = system: RXF 393 renal; settings: 10 µM unless noted
[6] = system: SF-268 CNS; settings: 10 µM unless noted
[7] = system: SF-295 CNS; settings: 10 µM unless noted
[8] = system: UACC-257 melanoma; settings: 10 µM unless noted
[9] = system: M14 melanoma; settings: 10 µM unless noted
[10] = system: HCT-15 colon; settings: 10 µM unless noted
[11] = system: HT29 colon; settings: 10 µM unless noted
[12] = system: SNB-75 CNS; settings: 10 µM unless noted
[13] = system: SNB-19 CNS; settings: 10 µM unless noted
[14] = system: U251 CNS; settings: 10 µM unless noted
[15] = system: PC-3 prostate; settings: 10 µM unless noted
[16] = system: SK-MEL-5 melanoma; settings: 10 µM unless noted
[17] = system: UACC-62 melanoma; settings: 10 µM unless noted
[18] = system: LOX IMVI melanoma; settings: 10 µM
[19] = system: SK-MEL-28 melanoma; settings: 10 µM unless noted
[20] = system: SF-539 CNS; settings: 10 µM unless noted

SMILES	growth [1]	growth [2]	growth [3]	growth [4]	growth [5]	growth [6]	growth [7]	growth [8]	growth [9]	growth [10]	growth [11]	growth [12]	growth [13] [%]	growth [14]	growth [15]	growth [16]	growth [17]	growth [18]	growth [19]	growth [20] [%]
CC1C(c2ccccc2)OCCN1C(=S)Nc1ccc(S(=O)(=O)N2CCCCC2)cc1 (stereo not given)	104%	109%	96.5%	86%	95.5%	109%	99.2%	91.5%	94.5%	97.2%	87.5%	100%	102	93%	97.7%	88.7%	88.9%	58.9%	108%	
Fc1ccc(NCCS)cc1	107%	101%	108%	102%	108%	102%		102%	103%	105%	111%	80.4%	107	97.9%	99.1%		106%	91.7%	103%	103
Cc1cccc2c(N)c3ccccc3nc12	6.74% (active)	6.25% (active)	-37.2% (active)	-24.2% (active)	-48.2% (active)	-1.12% (active)	5.09% (active)	-22.2% (active)	-55% (active)	-8.39% (active)	-7.57% (active)	2.93% (active)	27.5	-17.6% (active)	-18.7% (active)	-77.2% (active)	-57.6% (active)	-57.3% (active)	-41.1% (active)	
Clc1ccc(-n2ncc3c(NCCCN4CCOCC4)ncnc32)cc1	104%	94.2%	95.7%	83.2%	90.3%	99.1%	99.4%		97.2%	96.6%	105%	89.6%	102	93.1%	87.5%	83.5%	110%	88.8%	94.6%	97
